Bioassay records as filed in PubChem BioAssay.
The entries come from a sample that favours hits as a whole.
Shiga inhibitor = blocks Shiga toxin action in Vero cells; hit rate 9.2% among 290,000; inhibition, % at 38.7 µM; Vero cells, Shiga toxin protein synthesis inhibition reporter; in the data active means inhibition mostly above about 28%, no sharp cut-off; inactive means mostly below about 43%
Tb PYK inh = T. brucei pyruvate kinase inhibition. Q57TT1. TbPYK enzyme, Kinase-Glo Plus ATP luminescence, 45 min. Potency, µM (highest dose often 76.8 µM), hits mostly inhibitors. hit rate 0.12% among 410,000. AID 624173; further: nearly all actives have a fitted effect of over 50% in size
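T. brucei PYK with substrate was exposed to pin-transferred compounds across a concentration series, then started with 130 uM ADP (final). After 45 min at room temperature, Kinase-Glo Plus luminescence was read, normalized and curve-fitted.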
Giardia FBPA inh = Giardia lamblia aldolase inhibition; Potency, µM (titrated, usually from 59.6 µM), most hits filed as inhibitors; purified Giardia FBPA; hit rate 0.71% among 290,000; further: nearly all actives have a fitted effect of over 55% in size
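Giardia FBPA (40 nM reagent) was preincubated 10 min at RT with compound (up to 57.5 uM final), then substrate plus GAPDH/TPI/NAD/arsenate coupling system with diaphorase/resazurin was added; resorufin fluorescence (525/598 nm) was read after 20 min.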
CHX counter = counter-screen hit for Shiga toxin inhibitors, cycloheximide | cell reporter, cycloheximide protein synthesis inhibition counterscreen | max response, % | hit rate 12% among 300,000; in the data active means max response mostly above about 13%, no sharp cut-off; inactive means mostly below about 14%; further: read at 38.3 µM for the half of the compounds with a filed dose
Sm TGR block = inhibitors of Schistosoma mansoni thioredoxin glutathione reductase. Q962Y6. purified TGR, DTNB reduction, TNB absorbance 405 nm. hit rate 3% among 360,000. Potency, µM (titrated, usually from 114 µM), usual class: inhibitors; further: nearly all actives have a fitted effect of over 60% in size
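Kinetic colorimetric format: TGR-catalysed, NADPH-driven DTNB reduction monitored via TNB absorbance. Enzyme dispensed at 20 nM; compound exposure 15 min at room temperature before reaction start.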
LmPK inh = LmPK (Leishmania mexicana) enzyme inhibition. purified LmPK, Kinase-Glo ATP luminescence, 1 h. Potency, µM (titrated, usually from 57.5 µM), actives largely listed as inhibitors. hit rate 0.37% among 290,000
Target sequence (Q27686 whole entry, looked up): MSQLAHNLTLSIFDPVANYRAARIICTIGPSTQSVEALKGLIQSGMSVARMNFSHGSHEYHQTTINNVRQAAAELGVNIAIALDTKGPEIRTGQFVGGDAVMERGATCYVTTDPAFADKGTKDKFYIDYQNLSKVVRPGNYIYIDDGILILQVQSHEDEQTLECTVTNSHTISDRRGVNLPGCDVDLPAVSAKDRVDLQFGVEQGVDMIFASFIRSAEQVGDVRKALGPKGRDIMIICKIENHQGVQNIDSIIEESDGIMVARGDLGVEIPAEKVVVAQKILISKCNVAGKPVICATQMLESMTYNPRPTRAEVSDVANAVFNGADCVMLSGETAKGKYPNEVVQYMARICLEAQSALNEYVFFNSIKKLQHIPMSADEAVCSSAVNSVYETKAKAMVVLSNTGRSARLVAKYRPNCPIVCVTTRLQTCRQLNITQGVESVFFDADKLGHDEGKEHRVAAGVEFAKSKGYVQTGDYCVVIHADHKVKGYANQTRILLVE
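ATP generated from ADP (0.1 mM) and PEP (0.5 mM) by 0.1 nM LmPK over 1 h at room temperature (pH 7.2 imidazole buffer) was detected by coupled luciferase luminescence. Values were normalized to uninhibited and no-enzyme wells.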
Numbers stand for hits; - = inactive; ? = inconclusive; . = no result given; [ ] = remark or other dose. Unless noted, the call rests on the fitted dose curve; in most records, active means well fitted curve in the direction sought with a large enough effect; inconclusive means small, poorly fitted or top-dose-only effect, or another doubt; inactive means no such curve, though single readings can be large; an effect the other way counts as inactive or inconclusive.

SMILES	Shiga inhibitor	Tb PYK inh	Giardia FBPA inh	CHX counter	Sm TGR block	LmPK inh
Cc1oc(-c2ccccc2F)nc1CS(=O)CC(=O)NC1CC1 (configuration not stated)	-	-	-	-	?	-
CSc1nc(NCCOCCO)c2sc3nc(-c4ccco4)c4c(c3c2n1)CCC4	-	-	-	-	3.2µM	-
Brc1ccc(/C=N/Nc2nncc(-c3ccccc3)n2)o1	-	.	-	-	-	-
COc1cccc(C(=O)N=c2sc3cc(S(C)(=O)=O)ccc3n2C)c1	80.1	-	-	27.6	-	-
CN(C)c1ncccc1-c1nc2ccccc2s1	-	-	-	-	-	-
COc1ccc(-n2c(=O)cnc3cnc(OC)nc32)cc1	.	.	-	.	.	.
COc1cc(C2C3=C(CC(c4ccco4)CC3=O)Nc3ccccc3N2C(C)=O)cc(OC)c1OC (configuration not stated)	-	-	?	-	79µM	-
CC(C)Sc1nc2ccc(Br)cc2[nH]1	88	-	-	36	-	-
CC(=O)N1CCN(C2=NC(=O)C(=C3CCCCC3)S2)CC1	18.7	-	-	-	-	-
CCCCc1n[nH]c(=S)n1Cc1ccccc1	-	?	-	-	-	-
CCCOc1ccc(Cn2cnc3ccccc32)cc1	-	-	-	14	-	-
CC(C)SC1=NC(C)(C)C=C(/C=C/c2c(Cl)cccc2Cl)N1	-	-	-	-	20µM	-
COCCN(C(=O)Nc1ccccc1OC)c1nc2ccccc2s1	30	-	-	26	-	-
OC[C@H]1O[C@@H](O[C@@H]2OC=C[C@H]3[C@H](O)[C@@H]4O[C@]4(CO)[C@@H]23)[C@H](O)[C@@H](O)[C@@H]1O	-	.	-	-	.	.
CC(=O)c1ccc(N2CCN(C(=O)C3CCCN(S(=O)(=O)c4cnc[nH]4)C3)CC2)cc1 (configuration not stated)	-	-	-	22	-	-
CCOc1cccc(/C(O)=C2/C(=O)C(=O)N(Cc3cccnc3)C2c2ccco2)c1 (configuration not stated)	-	-	-	22	?	-
CC1=NS(=O)(=O)NC(C)(C)C1	.	-	.	.	.	.
Cc1noc(-c2ccc(-c3noc(-c4ccc(Cl)cc4)n3)cc2)n1	.	-	.	.	-	.
O=C(Nc1ccccc1Cl)C(=O)c1cn(CC(=O)N2CCOCC2)c2ccccc12	46.1	-	.	58.7	-	-
Cc1ccc(S(=O)(=O)N2CCOCC2)cc1NC(=O)CSc1nnc(COc2ccccc2F)n1N	.	-	.	.	.	.
CCc1cccc(NC2c3ccccc3C(=O)N2c2ccc(C)cn2)c1 (configuration not stated)	90	-	-	-	-	-
Cc1ccc(C(=O)Nc2ccc(Cl)cc2C)c(Cl)c1	100	-	-	27	-	-
O=C(OCC(=O)N1CCN(c2ccccc2)CC1)c1cc(F)c(F)cc1Cl	.	-	.	.	.	.
CC1(C(=O)NCc2ccc3c(c2)OCO3)CCN1C(=O)Cc1ccc(Cl)cc1Cl (configuration not stated)	.	-	.	.	.	.
CC(=O)Oc1cc(OC(C)=O)c2c(=O)c(-c3ccc4c(c3)OCCCO4)c(C)oc2c1	-	-	-	8.3	-	-
SMILES	Shiga inhibitor	Tb PYK inh	Giardia FBPA inh	CHX counter	Sm TGR block	LmPK inh
Cc1ccccc1/C=N/Nc1ccc(Cl)nn1	-	-	-	-	39.8µM	-
Cc1ccc2nc(CSc3nnc(Nc4ccccc4C)s3)cc(=O)n2c1	-	-	-	-	-	-
Cc1cccc(C(=O)Nc2cccc(-c3ccc4nncn4n3)c2)c1	-	-	-	-	-	-
Cc1[nH]c(C)c(S(=O)(=O)Nc2ccc(OC(F)(F)F)cc2)c1C(=O)N1CCCCC1	-	-	.	-	-	-
CCc1ccc(NC(=O)NCc2cccnc2)cc1	-	-	-	26.6	-	-
CCOC(=O)c1c(S(=O)(=O)NCc2ccco2)c(C)n(C)c1C	-	-	-	-	-	-
Cn1c(/C(C#N)=C/c2cccc(O)c2)nc2ccccc21	-	-	-	42.5	.	-
O=C(O)c1ccc(-c2nc(-c3ccccc3Cl)cs2)cc1	143	-	?	29	.	-
O=C(NCc1ccccc1)c1cc(C2CCCN(C(=O)c3cccs3)C2)on1 (configuration not stated)	.	-	.	.	.	.
CCOc1ccc(NC(=O)CSc2nc3ccsc3c(=O)n2CCCCCC(=O)O)cc1	.	-[15.4 µM]	.	.	-	.
COc1ccc(OCCNC(=O)c2ccccc2OCC(=O)N2CCCCC2)cc1	-	-	-	-	-	-
CC1=NN(c2ccccc2)C(=O)/C1=C/c1cccc(C)c1	-	-	-	-	-	-
CCN(CC)S(=O)(=O)c1ccc2c(c1)nc(CN(C)C(=O)Nc1ccc(C)c(F)c1)n2C	.	-	.	.	-	.
O=C(CCl)Nc1ccccc1C(=O)c1ccccc1	-	-	-	-	35µM	-
CCOC(=O)c1nn(-c2ccccc2)cc1O	55	-	-	23	-	-
COc1ccc(/C=C/C(=O)NC(=S)Nc2ccccn2)cc1	90	-	-	47	-	-
O=C(N/N=C/c1ccc(Br)s1)c1cccs1	80	-	-	48	-	-
CC1CCCC(C)N1C(=O)c1cc(-c2ccc(Cl)c(Cl)c2)on1 (configuration not stated)	-	-	-	-	-	-
N#C/C(=C\c1cccnc1)c1ccc([N+](=O)[O-])cc1	-	-	-	-	-	-
Cc1noc(C)c1NC(=O)N(C)C[C@@H]1OCc2cn(nn2)CCCC(=O)N([C@H](C)CO)C[C@H]1C	.	-	.	.	.	.
COc1ccc(OCc2ccc(C(=O)N3CCOCC3)cc2)cc1	56	-	-	28	-	-
Cc1c(-c2ccc(Cl)cc2)oc(=O)c2c(N)n(-c3ccccc3)nc12	-	-	-	24	-	-
O=C(NCC(c1cccnc1)N1CCc2ccccc2C1)C(=O)Nc1ccccc1F (configuration not stated)	.	-	.	.	-	.
O=C(N/N=C/c1ccccn1)c1ccc(Cl)cc1	102	-	-	46	-	-
S=c1[nH]nc(-c2ccc(Br)o2)n1Cc1ccccc1	-	10µM	-	-	-	?
SMILES	Shiga inhibitor	Tb PYK inh	Giardia FBPA inh	CHX counter	Sm TGR block	LmPK inh
COc1cccc(NC(=S)/C(=C(\[O-])c2cc(C)n(-c3ccccc3F)c2C)[n+]2ccc(N(C)C)cc2)c1	-	-	-	26.1	-	-
COc1ccc(C(C)=O)cc1Cn1c(C)c(C(=O)NCc2ccc3c(c2)OCO3)sc1=O	.	-	.	.	.	.
CCC1CCCCN1CCCNC(=O)CCC(=O)N1CCOc2ccccc21 (configuration not stated)	-	-	-	-	-	-
O=C(O)c1cnn(-c2nc(-c3cccc([N+](=O)[O-])c3)cs2)c1C(F)(F)F	-	-	-	-	-	-
CN1CCSc2ccc(C(=O)NCc3ccccc3)cc21	25	?	-	10	-	-
Cc1ccc(N=C(c2cccs2)N2CCOCC2)cc1	59	-	-	15	-	-
